From PubChem BioAssay (NCI)
This is part of a sample that, as a whole, favours compounds with a hit. Of some 79,000 tested, about 15% had one in any assay. The source made the active and inactive calls. Rule as the data show it: active = growth inhibition above about 70%; inactive = the rest.

Columns and labels:
[1] = NCI Yeast Anticancer Drug Screen. Data for the rad50 strain (AID 155);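 also: 0% = growth of vehicle-only cultures of the same strain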; conditions: S. cerevisiae rad50 strain growth inhibition, active compounds read high
In short: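 A DNA repair-deficient yeast mutant serves as the test organism; compound-induced growth inhibition is calculated against vehicle-treated cells.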

[2] = NCI Yeast Anticancer Drug Screen. Data for the mec2-1 strain (AID 157); conditions: S. cerevisiae mec2-1 strain, active compounds read high
In short: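 Readout is yeast growth inhibition, normalised to vehicle-treated controls, in the mec2-1 strain exposed to compound.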

[3] = NCI Yeast Anticancer Drug Screen. Data for the sgs1 mgt1 strain (AID 161);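 also: 0% = growth of cultures given vehicle only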; conditions: S. cerevisiae sgs1 mgt1 strain, active compounds read high
In short: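 Yeast cells carrying a defined DNA-repair defect were exposed to test compounds. Growth inhibition was measured relative to vehicle-treated controls.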

[4] = NCI Yeast Anticancer Drug Screen. Data for the cln2 rad14 strain (AID 165);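 also: 0% = growth equal to vehicle treated cultures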; conditions: S. cerevisiae cln2 rad14 strain, active compounds read high
In short: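 Relative to vehicle controls, growth inhibition of compound-treated cln2 rad14 yeast was recorded.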

[5] = NCI Yeast Anticancer Drug Screen. Data for the bub3 strain (AID 167); conditions: S. cerevisiae bub3 mutant strain, active compounds read high
In short: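 Inhibition values come from growth of compound-treated mutant yeast normalised to vehicle-treated controls.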

[6] = NCI Yeast Anticancer Drug Screen. Data for the mlh1 rad18 strain (AID 175); conditions: S. cerevisiae mlh1 rad18 strain growth inhibition, active compounds read high
In short: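 Test agents were incubated with a yeast strain of defined genotype (DNA damage repair defect). Inhibition of growth was derived by comparison with vehicle-exposed cultures.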

[7] = at 5.0 µM (retest, dose inferred, filed as 0.5)
[8] = at 50.0 µM (retest, dose inferred, filed as 5.0)

Measured: growth inhibition

COC1CCCCC1C(=O)C(C#N)C1CCCCC1C1CCCCC1 (stereo not given)
active: [1]; at 50.0 µM 96% | [2]; at 50.0 µM 95.5% | [3]; at 50.0 µM 97% | [4]; at 50.0 µM 98.5% | [5]; at 50.0 µM 96.7% | [6]; at 50.0 µM 98.3%
inactive: [1]; [7] 4% | [1]; [8] -2% | [2]; [7] 3% | [2]; [8] -6% | [3]; [7] 7% | [3]; [8] 7% | [4]; [7] -5% | [4]; [8] 0% | [5]; [7] -3% | [5]; [8] -3% | [6]; [7] 0% | [6]; [8] 3%

N#CSCC(=O)c1ccccc1
active: [1]; [7] 93% | [1]; [8] 98% | [1]; at 50.0 µM 98.8% | [2]; [7] 95% | [2]; [8] 99% | [2]; at 50.0 µM 99.2% | [3]; [7] 95% | [3]; [8] 98% | [3]; at 50.0 µM 97.5% | [4]; [7] 87% | [4]; [8] 99% | [4]; at 50.0 µM 97.2% | [5]; [7] 94% | [5]; [8] 98% | [5]; at 50.0 µM 99% | [6]; [7] 92% | [6]; [8] 98% | [6]; at 50.0 µM 98.6%

COc1ccccc1OCC(COC(=O)Nc1ccc(C)cc1)OC(=O)Nc1ccc(C)cc1 (stereo not given)
active: [1]; at 50.0 µM 88.4% | [2]; at 50.0 µM 82.4% | [3]; at 50.0 µM 85.2% | [4]; at 50.0 µM 78.6% | [5]; at 50.0 µM 85% | [6]; at 50.0 µM 78.7%
inactive: [1]; [7] 2% | [1]; [8] 2% | [2]; [7] -5% | [2]; [8] -5% | [3]; [7] -18% | [3]; [8] -18% | [4]; [7] -2% | [4]; [8] -2% | [5]; [7] -1% | [5]; [8] -1% | [6]; [7] -1% | [6]; [8] -1%

O=C(O)c1ccccc1SC(Sc1ccccc1C(=O)O)c1cccc(Cl)c1
active: [1]; [8] 92% | [1]; at 50.0 µM 88% | [2]; [8] 97% | [2]; at 50.0 µM 80% | [3]; [8] 99% | [3]; at 50.0 µM 97% | [4]; [8] 87% | [4]; at 50.0 µM 90% | [5]; [8] 97% | [5]; at 50.0 µM 81.5% | [6]; [8] 97% | [6]; at 50.0 µM 98%
inactive: [1]; [7] 8% | [2]; [7] 7% | [3]; [7] 22% | [4]; [7] -1% | [5]; [7] 9% | [6]; [7] 15%

c1ccc(-c2cc(N3CCCCC3)c(-c3ccccc3)o2)cc1
inactive: [1]; [7] -1% | [1]; [8] 11% | [1]; at 50.0 µM 21.4% | [2]; [7] 9% | [2]; [8] 14% | [2]; at 50.0 µM 1.1% | [3]; [7] 8% | [3]; [8] 28% | [3]; at 50.0 µM 44.4% | [4]; [7] 1% | [4]; [8] 0% | [4]; at 50.0 µM -5.7% | [5]; [7] 7% | [5]; [8] 12% | [6]; [7] 15% | [6]; [8] 43% | [6]; at 50.0 µM 25.1%
active: [5]; at 50.0 µM 85.4%

O=C(CC1(O)C(=O)Nc2c(Cl)cc(Cl)cc21)c1ccc(Br)cc1Br (stereo not given)
active: [1]; [8] 98% | [1]; at 50.0 µM 92.3% | [2]; [7] 96% | [2]; [8] 99% | [2]; at 50.0 µM 90.8% | [3]; [7] 97% | [3]; [8] 92% | [3]; at 50.0 µM 91.3% | [4]; [7] 94% | [4]; [8] 93% | [4]; at 50.0 µM 90.7% | [5]; [7] 97% | [5]; [8] 93% | [5]; at 50.0 µM 93.8% | [6]; [8] 98% | [6]; at 50.0 µM 92.2%
inactive: [1]; [7] 55% | [6]; [7] 58%

CCN(CC)CCCC(C)Nc1c2ccccc2nc2c(C)cc(Br)cc12 (stereo not given)
inactive: [1]; [7] 2% | [1]; at 50.0 µM 58% | [2]; [7] 8% | [2]; [8] 61% | [2]; at 50.0 µM 39.5% | [3]; [7] 17% | [3]; at 50.0 µM 63.1% | [4]; [7] 19% | [4]; [8] 66% | [5]; [7] 17% | [5]; at 50.0 µM 36.9% | [6]; [7] 8% | [6]; [8] 69% | [6]; at 50.0 µM 50.1%
active: [1]; [8] 72% | [3]; [8] 76% | [4]; at 50.0 µM 91.2% | [5]; [8] 71%

COc1ccc2c(c1)[n+]([O-])c(S(=O)(=O)c1ccc(C)cc1)c(N)[n+]2[O-]
inactive: [1]; [7] 4% | [2]; [7] 18% | [3]; [7] 35% | [4]; [7] 16% | [4]; [8] 66% | [5]; [7] 50% | [6]; [7] 36%
active: [1]; [8] 80% | [1]; at 50.0 µM 99.2% | [2]; [8] 80% | [2]; at 50.0 µM 98.8% | [3]; [8] 96% | [3]; at 50.0 µM 96% | [4]; at 50.0 µM 99% | [5]; [8] 96% | [5]; at 50.0 µM 99% | [6]; [8] 95% | [6]; at 50.0 µM 99%

CC(=O)c1nc2ccccc2n1C(C)C(=O)c1ccccc1 (stereo not given)
active: [3]; [8] 74%
inactive: [1]; [7] 39% | [1]; [8] 37% | [1]; at 50.0 µM 16.9% | [2]; [7] 23% | [2]; [8] 34% | [2]; at 50.0 µM 21.6% | [3]; [7] 18% | [3]; at 50.0 µM 68.4% | [4]; [7] 33% | [4]; [8] 24% | [4]; at 50.0 µM 6.15% | [5]; [7] -7% | [5]; [8] 35% | [5]; at 50.0 µM 37.5% | [6]; [7] 18% | [6]; [8] 30% | [6]; at 50.0 µM -1.7%

N#CC1C(=O)NC(=O)CC1c1ccccc1 (stereo not given)
inactive: [1]; [7] 10% | [2]; [7] -10% | [3]; [7] 10% | [4]; [7] 10% | [5]; [7] 0% | [6]; [7] 13%
active: [1]; [8] 99% | [1]; at 50.0 µM 99.2% | [2]; [8] 99% | [2]; at 50.0 µM 99.2% | [3]; [8] 99% | [3]; at 50.0 µM 99% | [4]; [8] 99% | [4]; at 50.0 µM 99.3% | [5]; [8] 99% | [5]; at 50.0 µM 99.3% | [6]; [8] 99% | [6]; at 50.0 µM 99.2%
